# HCV inh = qHTS Assay for Inhibitors of Hepatitis C Virus (HCV). actives 3.4% (n = 340,000). Potency, µM (highest dose often 41.8 µM), for the others: at the highest dose activity change, negative = inhibition, most hits filed as inhibitors. AID 651820, 2012. Huh7.5.1 HCVcc-Cre infection, luciferase reporter, 44 h; active = well fitted inhibition curve with a large enough effect; inconclusive = small, poorly fitted or top-dose-only effect, or another doubt; inactive = no such curve, though single readings can be large or run the other way
#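 Cells seeded at 1,000/well and cultured 4 h, then compounds added followed by HCVcc-Cre virus (~0.5 moi). After 44 h further culture, luciferase substrate was added, plates held 15 min at room temperature, and luminescence read for 15 sec.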
# LASV entry inh = qHTS for Inhibitors of binding or entry into cells for Lassa Virus. Lassa virus pseudotype entry inhibition, cell reporter. Potency, µM (doses to about 37.9 µM), without a hit: at the top dose activity change, negative = inhibition, most hits filed as inhibitors. actives 1.2% (n = 300,000). AID 540256, 2011; calls by dose curve; tested in HEK293 cells; note: nearly all actives have a fitted effect of over 50% in size
# VACV mCherry inh = qHTS for Stage-Specific Inhibitors of Vaccinia Orthopoxvirus: mCherry Reporter Primary qHTS; Vaccinia virus mCherry reporter infection, fluorescence; Potency, µM (top dose mostly 36.5 µM), inactives show at the top dose activity change, negative = inhibition, hits mostly inhibitors; actives 0.63% (n = 310,000); calls by dose curve; tested in A549 cells; note: nearly all actives have a fitted effect of over 35% in size
# Marburg entry inh = qHTS for inhibitors of binding or entry into cells for Marburg Virus; actives 1.8% (n = 300,000); Marburg virus pseudotyped entry inhibition, cell reporter; Potency, µM (top dose mostly 37.8 µM), for inactives: at the top dose activity change, negative = inhibition, hits mostly inhibitors; calls by dose curve; tested in HEK293 cells
# Vaccinia Venus = qHTS for Stage-Specific Inhibitors of Vaccinia Orthopoxvirus: Venus Reporter Primary qHTS | Vaccinia virus Venus reporter expression, fluorescence | Potency, µM (doses to about 36.5 µM), for inactives: at the top dose activity change, negative = inhibition, actives largely listed as inhibitors | actives 0.46% (n = 330,000) | AID 720580, 2013; calls by dose curve; tested in A549 cells; note: nearly all actives have a fitted effect of over 30% in size
# Numbers without * were called inactive; i = inactive; ? = inconclusive; nt = not tested or not shown; + = active, no number; ! = repeats disagree; [ ] = remark or other dose. This is a sample that favours compounds with a hit; in the whole collection about 4.6% have one here. % is set by controls: 0 for no effect and ±100 for the full control effect; potency is the fitted concentration of half-maximal effect.
SMILES,HCV inh,LASV entry inh,VACV mCherry inh,Marburg entry inh,Vaccinia Venus
O=C(Nc1cccc([N+](=O)[O-])c1)c1ccc2ccccc2c1O,?,?,10µM*,?,?
Cc1sc2ncnc(N3CCN(S(=O)(=O)c4ccc(C(C)(C)C)cc4)CC3)c2c1C,5.6µM*,nt,nt,nt,nt
CCN(CC)CCCN(C(=O)c1cccc(C)c1)c1nc(-c2ccc(OC)cc2)cs1,4%,nt,nt,nt,nt
COC(=O)c1cc(OC)nc2ccc(Br)cc12,11µM*,nt,nt,nt,nt
CC(C)CNC(=S)N1CCN(c2nc(-c3ccc(Cl)cc3)cs2)CC1,11µM*,17%[46.1 µM],?,?,-26%
COc1ccccc1/C=C\C=N\n1c(-c2ccc(Cl)cc2)n[nH]c1=S,6%,10µM*,i,-17%,-24%
O=C(Nc1ncc([N+](=O)[O-])s1)c1ccc2c(c1)OCO2,-22%,?,-22%,1.6µM*,-10%
N#Cc1c(-c2ccco2)cc(C2CC2)nc1N,25µM*,4%,nt,-22%,nt
CCOC(=O)c1cccc(NC(=O)CC(c2ccc(F)cc2)N2Cc3ccccc3C2=O)c1 (centres undefined),nt,15%[46.1 µM],-22%,nt,-18%
O=C(CSc1nc2nccnc2c(=O)n1CCc1c[nH]c2ccccc12)Nc1ccccc1,nt,16%[46.1 µM],-2%,nt,-2%
CN(C)CCC=C1c2ccccc2CCc2ccccc21,?,9.2µM*,?,12µM*!,-16%
CN1CCCC(CNC(=O)c2cnn(-c3nccc(-c4cccs4)n3)c2C2CC2)C1 (centres undefined),nt,nt,-12%,nt,-1%
Cc1cc(-c2ccccc2)nc(N/N=C/c2ccc(O)cc2O)n1,10µM*,-18%[46.1 µM],?,?,?
COC(=O)c1scc(-c2ccc(C)cc2)c1S(=O)(=O)N1CCN(c2ccc(C(C)=O)cc2)CC1,nt,-12%[46.1 µM],-12%,nt,0%
CCc1ccc(-n2nc(C)c3c(C)cc(=O)n(CC(=O)Nc4ccccc4C(=O)OC)c32)cc1,nt,8%[46.1 µM],-14%,nt,-5%
COC(=O)Cn1cnc2c(Cl)nc(F)nc21,5.6µM*,nt,-9%,1%,0%
Cc1ccc2nc(CO)[nH]c2c1,nt,nt,12%,nt,-1%
CCCCC(CC)CO (centres undefined),-3%,nt,-5%,nt,-4%
CC(OC(=O)c1cccc(-n2cnnn2)c1)C(=O)Nc1cccc(Cl)c1 (centres undefined),8.9µM*,?,-5%,-11%,-23%
COc1ccc(CN(C(=O)c2cccs2)C(C(=O)NC2CCCCC2)c2ccc3ncccc3c2)cc1 (centres undefined),-8%,-3%,-6%,2%,0%
CC(C)C(=O)N1CCN(c2ccc([N+](=O)[O-])c(NC(C)c3ccccc3)c2)CC1 (centres undefined),?,?,-15%,?,-25%
Cc1ccccc1C(=O)NC(C)c1nnc2n1CCN(Cc1ccnc3ccccc13)CC2 (centres undefined),nt,nt,-14%,nt,-2%
Cc1cc([N+](=O)[O-])ccc1NCc1ccc2c(c1)OCCO2,10µM*,26%,-18%,6%,-12%
CC#CCN1C(=O)NC(c2ccccc2)C(C#N)=C1C (centres undefined),nt,nt,nt,23%[14.2 µM],nt
CCOC(=O)c1ccccc1NC(=O)CSc1nc2cn(CC)nc2c(=O)n1Cc1ccc(Cl)cc1,nt,2%[46.1 µM],-15%,-15%[46.1 µM],-11%
SMILES,HCV inh,LASV entry inh,VACV mCherry inh,Marburg entry inh,Vaccinia Venus
O=C(Nc1c(F)cc(F)cc1F)c1cccn(Cc2ccccc2)c1=O,-22%,?,-14%,?,-7%
CC(=O)N[C@H](CS)C(=O)O,nt,nt,-15%,nt,-11%
COc1ccccc1C(=O)OCC(=O)Nc1ccc(N2CCCCC2)cc1,nt,nt,-3%,nt,-11%
CCn1cc(C(=O)NC(C)CCc2ccccc2)c(=O)c2cc(S(=O)(=O)N(C)C)ccc21 (centres undefined),-6%,6.3µM*,i,?,-20%
O=C(Nc1cccc(-c2csc(Nc3cccc(C(F)(F)F)c3)n2)c1)c1cc([N+](=O)[O-])cc(C(F)(F)F)c1,?,nt,?,nt,-30%
COc1cccc(CN2CCN(C3CCN(c4cccc(C)c4C)CC3)CC2CCO)c1 (centres undefined),11µM*,nt,nt,nt,nt
O=C(N/N=C/c1c(O)ccc2ccccc12)c1ccc(CO)nc1,11µM*,?,?,11µM*,-20%
CN(Cc1cnc2nc(N)nc(N)c2n1)c1ccc(C(=O)NC(CCC(=O)O)C(=O)O)cc1C(F)(F)F (centres undefined),?,?,0.32µM*,-67%,1.1µM*
Cn1c(=O)c2c(c3ccccc31)OC(=O)CC2c1ccc(C(F)(F)F)cc1 (centres undefined),nt,4%[46.1 µM],-1%,-2%[46.1 µM],-14%
Cc1nc2ccc(NC(=O)c3cc([N+](=O)[O-])cc([N+](=O)[O-])c3Cl)cc2s1,25µM*,4%,-6%,?,-16%
Cc1cc(-n2c(SCc3ccccc3F)nc3n[nH]c(C)c3c2=N)ccc1Cl,10µM*,?,-17%,?,-22%
CC1CCC(C(C)C)C(OC(=O)Cn2c(-c3ccccc3)[n+](C)c3ccccc32)C1 (centres undefined),?,7.1µM*,?,5.8µM*,?
Cc1cc(N/N=C/c2ccc(Cl)cc2)nc(NCc2ccccc2)n1,35µM*,?,?,?,-11%
CC1(C)SC(=S)N(/N=C/c2ccccc2O)C1N(O)C(=O)Nc1ccccc1 (centres undefined),11µM*,-27%,i,?,-21%
Oc1ccc(Cl)cc1CN1CCOc2c(O)cc(-c3nc4ccccc4s3)cc2C1,nt,nt,-24%,nt,-10%
O=c1[nH]c2ccc(NS(=O)(=O)c3ccc(F)cc3)cc2s1,nt,-9%[46.1 µM],-9%[7.34 µM],nt,-7%[7.34 µM]
O=C(Nc1ccc(Oc2cccnc2)cc1)C1CCN(Cc2ccccc2F)CC1,?,-23%,-5%,-30%,-20%
O=C(Cn1c(=O)c(=O)n(Cc2ccccc2)c2ccc(Cl)cc21)Nc1cccc(F)c1,?,?,i,0.79µM*,-9%
C=CCN(C)C1=NC(c2ccccc2)C(C(=O)OC)=C(C)N1CCOC (centres undefined),nt,nt,nt,4%[14.2 µM],nt
C(=N\NC1=Nc2cccc3cccc1c23)/c1ccccn1,2.8µM*,nt,?,nt,?
CCc1nn2c(=O)cc(COC(=O)c3ccccc3)nc2s1,nt,?,-1%,nt,4%
O=S(=O)(c1ccc(N2CCC(c3ccc(Cl)cc3)=N2)cc1)N(CCO)CCO,14%,-12%,nt,-8%,nt
CCCN(Cc1ccccc1)C(=O)Nc1ccc2c(c1)nnn2C,18%,2.6µM*,-6%,?,4%
CCn1cc(C(=O)NCCCN2CCCC(C)C2)c(=O)c2cc(S(=O)(=O)N3CCc4ccccc4C3)ccc21 (centres undefined),11µM*,?,-19%,?,?

# Bioassay records from PubChem.
